# Most compounds without a hit are left out; they make up all but 3.4% or so of the library.
# hcDAF12 agonist: activates DAF-12 receptor from parasite H. contortus; HEK293 hcDAF-12 lit1-tk-luc reporter, luminescence; 0% DMSO, 100% Δ7-dafachronic acid; 370,000 tested, 1.4% active; activation, % at 6.8 µM; AID 652067;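 active = activation above the mean of all tested compounds plus 3 SD, cut at about 5.5% in these data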
# ssDAF-12 act: activates DAF-12 receptor from parasite S. stercoralis | HEK293 ssDAF-12/GRIP1 lit1-tk-luc reporter, luminescence; % of 3 µM dafachronic acid response | AID 652126 | activation, % at 6.8 µM | 370,000 tested, 1% active;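 active = activation above the mean over all tested compounds plus 3 SD, cut at about 0.9% in these data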
# NF-kB neuron act: NF-kB expression increase, human neuronal cells. NF-kB reporter expression; stronger effect = higher value. 190,000 tested, 1.6% active. fold change at 12.5 µM; in the data active = fold change above about 3.3
# hgDAF-12 ag: activates the H. glycines DAF-12 receptor ligand-binding domain | HEK293 GAL4-hgDAF12 UAS-luciferase reporter, agonist luminescence; normalized to butyrate control | AID 687014 | 370,000 tested, 1.8% active | activation, % at 6.8 µM;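 active = activation above a cutoff set at the mean of all screened compounds plus 3 SD, cut at about 10% in these data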
# APP 5'UTR act: APP 5'UTR luciferase reporter activation; SH-SY5Y APP 5'UTR luciferase reporter, luminescence; zero percent = DMSO vehicle wells; activation, % at 2 µM; 190,000 tested, 1% active; AID 1276;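 active = activation above a set limit, based on mean plus 3 SD of controls, cut at about 140% in these data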
# hgDAF12 ag: hgDAF-12 agonism, confirmation assay | shares compounds with hgDAF-12 ag | HEK293 GAL4-hgDAF12 luciferase reporter, agonist mode; percent of butyrate response | activation, % at 6.8 µM | 3,300 tested, 80% active | AID 743050;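 active = mean activation over triplicate wells above the hit cutoff derived from the earlier primary screen, cut at about 11% in these data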
# LXR ag 2: activates human LXR-beta, counter-screen for DAF-12 agonists. shares compounds with hgDAF-12 ag. HEK293 Gal4-LXR luciferase reporter, 24 h. activation, % at 6.8 µM. 3,300 tested, under 10 active. AID 743051;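 active = mean activation of the triplicate above a set limit carried over from the primary screen, none filed active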
# Target sequence (P55055 whole entry, looked up, the tested form may be a part): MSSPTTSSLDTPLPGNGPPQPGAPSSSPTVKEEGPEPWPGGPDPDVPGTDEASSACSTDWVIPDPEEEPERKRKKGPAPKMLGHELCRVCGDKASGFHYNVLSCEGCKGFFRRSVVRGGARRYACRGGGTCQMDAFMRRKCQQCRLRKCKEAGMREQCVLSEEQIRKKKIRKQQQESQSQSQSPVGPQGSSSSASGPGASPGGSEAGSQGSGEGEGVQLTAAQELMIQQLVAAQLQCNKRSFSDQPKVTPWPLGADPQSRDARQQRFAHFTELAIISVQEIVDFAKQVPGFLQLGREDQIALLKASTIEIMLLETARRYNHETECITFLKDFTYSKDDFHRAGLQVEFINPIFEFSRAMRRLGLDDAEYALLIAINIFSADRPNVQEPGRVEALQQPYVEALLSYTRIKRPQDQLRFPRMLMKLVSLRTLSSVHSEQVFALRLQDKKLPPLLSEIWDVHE
# A number is an active result; . = inactive; / = not tested or not shown.
SMILES,hcDAF12 agonist,ssDAF-12 act,NF-kB neuron act,hgDAF-12 ag,APP 5'UTR act,hgDAF12 ag,LXR ag 2
O=C(N/N=C/c1ccc[nH]1)c1ccc(O)cc1,.,.,.,.,.,/,/
O=C(Nc1ccn(-c2ccccc2)n1)c1ccccc1Br,.,.,.,20,.,.,.
O=C(Nc1ccc(N2CCCCC2)cc1)c1cncc(Br)c1,.,.,4,15,.,14,.
CCN(CC)C(=O)CSc1nnc(-c2cccs2)o1,.,.,/,.,/,/,/
O=C(N/N=C/c1ccc(Cl)cc1Cl)c1cccc(F)c1,.,.,.,15,.,15,.
Oc1ccc(N=Nc2n[nH]c(-c3ccccc3)n2)cc1,.,.,6.3,15,146,17,.
S=C(NCCc1ccc(Cl)cc1)NC1CC1,.,.,.,16,.,.,.
C[C@H]1[C@@H](N(C)C)CC[C@@]23CCCN2C(=O)CCC[C@@H]13,.,.,/,.,/,/,/
COc1ccc(CN(CCN2CCOCC2)C(=O)c2ccccc2C)cc1OC,.,.,/,.,/,/,/
Cc1ccc(-c2csc3nc(-c4ccncc4)[nH]c(=O)c23)cc1,.,.,/,.,/,/,/
COc1cc(/C=C/c2ccc3cccc(O)c3n2)cc(Cl)c1OC,.,.,/,14,/,17,.
Cc1ccccc1-c1nc2cc(N)ccc2o1,.,.,4,15,.,13,.
CCCCNC(=O)C[C@@H]1C(=O)N2CCCC3=C2[C@@]1(C(=O)OCC)CCC3,.,.,/,.,/,/,/
O=C1C(C=NCCCN2CCCC2=O)=C(O)c2ccccc21,.,.,.,19,.,.,.
Cc1cccc(C)c1OCC(=O)N=Nc1c(O)[nH]c2ccc(Br)cc12,.,.,.,.,.,/,/
O=C(CCNC(=O)c1ccc([N+](=O)[O-])cc1)NCCC1=CCCCC1,.,.,/,.,/,/,/
Nn1c(CSc2nc3ccccc3o2)nnc1CSc1nc2ccccc2o1,.,.,.,.,.,/,/
Cc1oc(-c2ccc(-c3ccccc3)cc2)nc1CN(C)C1CCOC1 (configuration not stated),.,.,.,16,.,14,.
CSc1ccc(/C=N/NC(=O)c2cccs2)cc1,6.3,.,/,16,/,18,.
CC(=O)Nc1ccc(OCC[n+]2cccc(C(N)=O)c2)cc1,.,.,.,20,.,.,.
COC(=O)[C@]12C[C@H](CC(=O)N3CCN(C(=O)c4ccco4)CC3)C(=O)N(CCC3=CCCCC3)C1=C[C@H](C1CCCC1)O[C@@H]2C,.,.,/,.,/,/,/
C(#CC1=CCCCC1)CNCC1CC1,.,.,/,.,/,/,/
Cc1ccccc1N(C)C(=O)CN1CCN(c2nc(-c3ccccc3)cs2)CC1,.,.,/,.,/,/,/
O=C(N/N=C\c1ccc2c(c1)OCO2)c1ccco1,.,.,.,14,.,12,.
COc1ccc(C(=O)N/N=C(\C)CC(=O)Nc2ccccn2)cc1OC,.,.,/,.,/,/,/
SMILES,hcDAF12 agonist,ssDAF-12 act,NF-kB neuron act,hgDAF-12 ag,APP 5'UTR act,hgDAF12 ag,LXR ag 2
Cn1cccc1C=NNC(=O)c1cc(-c2ccc(Cl)cc2)n[nH]1,.,.,/,.,/,/,/
Fc1ccccc1-c1nc2ccccc2[nH]1,.,.,.,15,.,12,.
Cc1onc(C(=O)N2CCN(C(c3ccc(Cl)cc3)c3ccc(Cl)cc3)CC2)c1[N+](=O)[O-],.,.,/,.,/,/,/
Cc1nn(-c2ccccc2)c(/N=C/c2ccccc2O)c1-c1ccccc1,.,.,.,15,.,11,.
COc1cccc(NC(=O)/C=C/c2ccccc2[N+](=O)[O-])c1,.,.,3.6,16,138,16,.
Nc1cc(Cl)nc(N/N=C/c2c(O)ccc3ccccc23)n1,.,.,4.4,15,.,.,.
O=C(Nc1ccc(N2CCCCC2)cc1)c1ccc(F)cc1F,5.7,.,/,13,/,17,.
Cc1cc(C(=O)COc2ncnc3sccc23)c(C)n1C1CC1,.,.,.,.,.,/,/
COCC#Cc1ccc(CC[C@H]2O[C@H]3CC[C@@H](CO)O[C@H]3C[C@H]2n2cc(C(C)(C)O)nn2)cc1,.,.,/,.,/,/,/
Cn1c(SCc2ccccc2Cl)nc2ccccc21,.,.,.,14,.,15,.
COc1cccc(C(=O)O/N=C(\N)c2ccncc2)c1,.,.,.,17,.,16,.

# Bioassay records: PubChem BioAssay, several laboratories
